Results filed as inconclusive are left out. Activity calls are given as the source filed them. Calls follow the shape of the dose curve; as a rule, active = well fitted curve in the direction sought with a large enough effect; inconclusive = small, poorly fitted or top-dose-only effect, or another doubt; inactive = no such curve, though single readings can be large; an effect the other way counts as inactive or inconclusive.

A short description of assay [1]: Quantitative High-Throughput drug screen in 47 multiple myeloma cell lines against the NCATS MIPE library collection: KMS12PE_JCRB cell viability assay (AID 1918972). Also: nearly all actives have a fitted effect of over 30% in size. Also: potency is read from the fitted curve at half-maximal effect. The note with it: KMS12PE myeloma viability, CellTiter-Glo ATP, 48 h; series mostly up to 45.8 µM. In outline:
(§1)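 Viability readout: CellTiter-Glo luminescence following 5 min room-temperature incubation with reagent. Prior exposure: 48 h, 37C, humidified 5% CO2, 500 cells per well.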

Assay [2] in a line: Quantitative High-Throughput drug screen in 47 multiple myeloma cell lines against the NCATS MIPE library collection: MMM1_PLB cell viability assay (AID 1918976). Also: potency is read from the fitted curve at half-maximal effect; nearly all actives have a fitted effect of over 35% in size. As to conditions: MMM1 myeloma cells viability, CellTiter-Glo, 48 h; series mostly up to 45.8 µM. In outline:
(§2)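 Cells were exposed to library compounds for 48 hours, after which ATP was measured by CellTiter-Glo. Signal was taken as median relative luminescence units.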
On the technique in general: In ATP-based viability assays light output follows the ATP content of the culture.

Assay [3] is described as follows: Quantitative High-Throughput drug screen in 47 multiple myeloma cell lines against the NCATS MIPE library collection: OCIMY1_PLB cell viability assay (AID 1918979). Also: nearly all actives have a fitted effect of over 35% in size. As to conditions: OCI-MY1 myeloma viability, CellTiter-Glo ATP, 48 h; series mostly up to 45.8 µM. A digest of the protocol:
as §2

Assay [4] can be described thus: Quantitative High-Throughput drug screen in 47 multiple myeloma cell lines against the NCATS MIPE library collection: MM1R_ATCC cell viability assay (AID 1918981). Also: nearly all actives have a fitted effect of over 35% in size. Also: potency is read from the fitted curve at half-maximal effect. The note with it: MM1R multiple myeloma cells, CellTiter-Glo viability, 48 h; series mostly up to 45.8 µM. A digest of the protocol: as §2
The nature of assay [5]: Quantitative High-Throughput drug screen in 47 multiple myeloma cell lines against the NCATS MIPE library collection: KMS20_JCRB cell viability assay (AID 1918973). Also: nearly all actives have a fitted effect of over 45% in size. Also: potency is read from the fitted curve at half-maximal effect. As to conditions: CellTiter-Glo ATP, 48 h; series mostly up to 45.8 µM. In outline:
as §1

A short description of assay [6]: Quantitative High-Throughput drug screen in 47 multiple myeloma cell lines against the NCATS MIPE library collection: NCIH929_DSMZ cell viability assay (AID 1918978). Also: nearly all actives have a fitted effect of over 35% in size. Also: potency is read from the fitted curve at half-maximal effect. The note with it: NCI-H929 myeloma viability, CellTiter-Glo ATP, 48 h; series mostly up to 45.8 µM. A digest of the protocol:
as §2

Assay [7] can be described thus: Quantitative High-Throughput drug screen in 47 multiple myeloma cell lines against the NCATS MIPE library collection: MM1S_ATCC cell viability assay (AID 1918980). Also: nearly all actives have a fitted effect of over 45% in size. Also: potency is read from the fitted curve at half-maximal effect. The note with it: MM1S myeloma viability, CellTiter-Glo ATP luminescence, 48 h; series mostly up to 45.8 µM. In outline: as §2
The nature of assay [8]: Quantitative High-Throughput drug screen in 47 multiple myeloma cell lines against the NCATS MIPE library collection: KMS26_JCRB cell viability assay (AID 1918975). Also: nearly all actives have a fitted effect of over 45% in size. Also: potency is read from the fitted curve at half-maximal effect. As to conditions: KMS26 myeloma cells viability, CellTiter-Glo ATP, 48 h; series mostly up to 45.8 µM. A digest of the protocol:
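Myeloma cells (500 per well) were exposed to MIPE 4.0 compounds by pin transfer and incubated 48 hours at 37C, 5% CO2. Viability was read as ATP by CellTiter-Glo luminescence, normalised to DMSO (100%) and media-only (0%) wells.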

A short description of assay [9]: Quantitative High-Throughput drug screen in 47 multiple myeloma cell lines against the NCATS MIPE library collection: MOLP8_DSMZ cell viability assay (AID 1918977). Also: nearly all actives have a fitted effect of over 45% in size. As to conditions: MOLP8 myeloma viability, CellTiter-Glo ATP luminescence, 48 h; series mostly up to 45.8 µM. In outline: as §2

Turning to `CCCCCCCc1ccc(CCc2cccc(O)c2C(=O)O)cc1`, the Potency result in assay [1] and in [3] was “inactive” each time. Also, the Potency in [2] is 14.8 µM (active); in [4] it was 8.33 µM (active).
On to `CN[C@@H](C)C(=O)N[C@H]1CCCC[C@H]2CC[C@@H](C(=O)N[C@@H](c3ccccc3)c3cn(CCCCc4ccc(CCCCn5cc([C@@H](NC(=O)[C@@H]6CC[C@@H]7CCCC[C@H](NC(=O)[C@H](C)NC)C(=O)N76)c6ccccc6)nn5)cc4)nn3)N2C1=O`, for which the Potency is 4.69 µM (active) in assay [1], 4.18 µM (active) in assay [5], 8.33 µM (active) in [6] and 18.7 µM (active) in assay [7]. In addition, in [3], the Potency entry is “inactive”.
Turning to `COc1cc(F)c(F)c(Nc2ccc(I)cc2F)c1NS(=O)(=O)C1(C[C@H](O)CO)CC1`, the Potency in [1] is 16.6 µM (active); in assay [8] it was 13.2 µM (active); in [2] it was 2.64 µM (active); in [6], 18.7 µM (active); in [7] it was 16.6 µM (active); in [4], 10.5 µM (active).
As to `COc1ccc(COc2cc3oc(=O)c4cc(C(C)O)ccc4c3cc2OC)cc1` (configuration not stated), the Potency in assay [1] was 2.64 µM (active); in assay [8], 11.8 µM (active); in [2], 18.7 µM (active); in assay [6], 26.4 µM (active); in assay [7] it was 13.2 µM (active).
In the case of `Cc1cc(C=c2sc3nc4ccccc4n3c2=O)c(C)n1-c1ccccc1`, the Potency result in assay [1], in [6] and in [3] was “inactive” throughout. Moreover, the Potency in [8] was 5.9 µM (active); in assay [4], 7.43 µM (active).
As to `CCOC(=O)N[C@@H]1CC[C@@H]2[C@@H](C1)C[C@H]1C(=O)O[C@H](C)[C@H]1[C@@H]2C=Cc1ccc(-c2cccc(F)c2)cn1`, the Potency was 14.8 µM (active) in [1] and 20.9 µM (active) in assay [4]. Also, the Potency entry in assay [8] was “inactive”.
As to `OCCC#Cc1nc(-c2ccc(F)cc2)c(-c2ccncc2)n1CCCc1ccccc1`, the Potency in assay [1] is 18.7 µM (active); in assay [5], 16.6 µM (active); in assay [6], 8.33 µM (active). Besides, the Potency result in assay [9] and in assay [4] was “inactive” throughout.
With `CCc1ccc(CCOc2ccc(CC3SC(=O)NC3=O)cc2)nc1` (configuration not stated), the Potency entry in assay [1], in [8], in assay [9], in [6], in assay [3] and in assay [4] was “inactive” throughout.
As to `CCn1cc(C(=O)O)c(=O)c2cc(F)c(N3CCNC(C)C3)c(F)c21` (configuration not stated), the Potency result in assay [1], in assay [5], in assay [6], in assay [3] and in assay [4] was “inactive” each time.
In the case of `CC(C)(N)C(=O)N[C@H](COCc1ccccc1)C(=O)N1CCC2(CC1)CN(S(C)(=O)=O)c1ccccc12`, the Potency result in assay [1] is “inactive”. Besides, the Potency is 23.5 µM (active) in [2], 23.5 µM (active) in assay [7] and 18.7 µM (active) in assay [4].
Take `O=C1CCc2cc(OCCCCc3nnnn3C3CCCCC3)ccc2N1`: the Potency result in assay [1], in assay [8], in [3] and in assay [4] was “inactive” each time.
On to `CC(C)(C)NCC(O)c1ccc(O)c(CO)c1` (configuration not stated), for which the Potency result in assay [1], in [5] and in assay [6] was “inactive” in each case. Moreover, the figures for the Potency in assay [7] and in assay [4] were 0.059 µM (active) and 0.0264 µM (active), respectively.
For `CNC[C@H](O)c1cccc(O)c1`, the Potency result in assay [1], in assay [6], in assay [3] and in assay [7] was “inactive” each time.
Consider `COCC(=O)NCC=Cc1ccc2ncnc(Nc3ccc(Oc4ccc(C)nc4)c(C)c3)c2c1`, for which the Potency in [1] was 16.6 µM (active); in assay [6], 20.9 µM (active); in assay [7] it was 26.4 µM (active).
`CCCS(=O)(=O)Nc1ccc(F)c(C(=O)c2c[nH]c3ncc(Cl)cc23)c1F`: the Potency in assay [1] is 16.6 µM (active). The Potency result in [3] and in assay [7] was “inactive” in each case.
Regarding `N=c1nc(N2CCCCC2)cc(N)n1O`, the Potency entry in assay [1], in [3], in assay [7] and in assay [4] was “inactive” each time.
For the molecule `CCC(C)(C)C(=O)O[C@H]1C[C@@H](C)C=C2C=C[C@H](C)[C@H](CC[C@@H]3C[C@@H](O)CC(=O)O3)[C@H]21`, the figures for the Potency in assay [1], in assay [6] and in [7] were 5.9 µM (active), 13.2 µM (active) and 16.6 µM (active), respectively. Besides, in assay [3], the Potency result is “inactive”.
Consider `CC(=O)Oc1ccccc1C(=O)O`, for which the Potency result in [1] and in assay [3] was “inactive” throughout. The Potency is 4.18 µM (active) in assay [6], 5.26 µM (active) in assay [7] and 18.7 µM (active) in assay [4].
Consider `Cc1cccc(-c2nn(C(=S)Nc3ccccc3)cc2-c2ccnc3ccccc23)n1`, for which the Potency result in assay [1] and in assay [3] was “inactive” throughout. Moreover, the Potency was 2.35 µM (active) in [6] and 16.6 µM (active) in assay [7].
Regarding `O=c1n(CCCN2CCN(c3cccc(Cl)c3)CC2)nc2ccccn12`, the Potency entry in assay [5], in assay [6] and in assay [4] was “inactive” in each case.
Turning to `COc1nc(-c2ccc3c(c2)OCO3)n(-c2ccc(NC(=O)CSc3ccccc3)cc2)n1`, the Potency entry in assay [1], in assay [6], in assay [3] and in [4] was “inactive” each time.
On to `C#Cc1cccc(Nc2ncnc3cc(OCCOC)c(OCCOC)cc23)c1`, for which the Potency was 2.09 µM (active) in assay [1], 7.43 µM (active) in assay [6] and 9.35 µM (active) in assay [7]. The Potency result in assay [3] was “inactive”.
Consider `Fc1ccc(Cl)cc1-c1nc(Nc2ccncc2)c2nccnc2n1`, for which the Potency in assay [1] is 0.469 µM (active); in assay [6], 16.6 µM (active). For the same molecule, the Potency result in [7] was “inactive”.
As to `COc1ccc2nc(S(=O)Cc3ncc(C)c(OC)c3C)[nH]c2c1` (configuration not stated), the Potency result in [5] and in [8] was “inactive” throughout. In addition, the Potency in [6] was 10.5 µM (active); in assay [7] it was 18.7 µM (active).
Consider `Cc1ccnc(NS(=O)(=O)c2ccc(NC(=O)Nc3ccc(S(=O)(=O)Nc4nccc(C)n4)cc3)cc2)n1`, for which, in assay [1], the Potency is 20.9 µM (active). Also, the Potency entry in [6], in [3], in assay [7] and in assay [4] was “inactive” in each case.
Take `OC(CN1CCC(Cc2ccc(F)cc2)CC1)c1ccc(Cl)cc1` (configuration not stated): the Potency result in [1] and in assay [6] was “inactive” in each case.
As to `Nc1nc2c(ncn2COCCO)c(=O)[nH]1`, the Potency result in assay [5], in [8], in assay [9] and in [6] was “inactive” in each case.
Take `O=C1CCCC2=C1C(c1[nH]ncc1Cl)N=C(Nc1nc3ccccc3o1)N2` (configuration not stated): the Potency was 1.87 µM (active) in assay [1] and 5.9 µM (active) in assay [6]. Further, the Potency result in assay [3] and in [4] was “inactive” each time.

For the origin of these results see PubChem BioAssay (NCATS).
